Results as given in a collection of fitness landscapes (doi:10.1016/j.celrep.2020.107928).
Whole data set: some 81,000 sequences, median “one-hybrid fitness for binding parS DNA” near -0.17, cut for the highest 2% near 0.51. Many of the other results were omitted from the sample, so the highest values are more common in it than they were.

B1: Caulobacter ParB omega fusion; a variant is named by its letters at X, in order, B8GW30 (parent)
chain: MESVVVGEPGMSEGRRGLGRGLSALLGEVDAAPAQAPGEQLGGSREAPIEILQRNPDQPRRTFREEDLEDLSNSIREKGVLQPILVRPSPDTAGEYQIVAGERAWRAAQRAGLKTVPIMVRELDDLAVLEIGIIENVQRADLNVLEEALSYKVLMEKFERTQENIAQTIGKSXSHVANXMRLLXLPDEVQSYLVSGELTAXHARAIAAAADPVALAKQIIEGGLSVRETEALARKAPNLSAGKSKGGRPPRVKDTDTQALESDLSSVLGLDVSIDHRGSTGTLTITYATLEQLDDLCNRLTRGI

Variants of: B1
Assay: one-hybrid fitness for binding parS DNA (scaled: cognate 1, non-cognate 0); higher = stronger binding
Settings: with parS DNA site
Method in brief: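 The reporter was HIS3, with the binding site 19 bp from the promoter, in E. coli USO used for bacterial one-hybrid selection of Caulobacter ParB libraries with four specificity codons randomised. Growth was on M9 lacking histidine, with 0.1 mM IPTG and 5 mM 3-AT, for 48 hours at 37°C. Illumina sequencing covered plasmids before and after selection; three replicate libraries were pooled and variants with under 10 reads dropped. A fitness score is the log change in variant-to-wild-type read ratio, rescaled to the cognate and non-cognate references.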

Variant	one-hybrid fitness for binding parS DNA
PFAT	≤ 0.2
QRRC	≤ 0.2
SRTM	≤ 0.2
KSRC	≤ 0.2
DFWG	≤ 0.2
RIWG	0.985
RIWM	0.361
KFWG	≤ 0.2
RIWY	0.471
RFWG	0.744
RKWF	0.219
RHWM	≤ 0.2
RKWG	0.952
RHWQ	≤ 0.2
RHWG	0.844
RKWY	0.393
KKLC	≤ 0.2
FRWG	≤ 0.2
IIKT	≤ 0.2
IYPT	≤ 0.2
DRGE	≤ 0.2
FVTP	≤ 0.2
HMNE	≤ 0.2
PPQC	≤ 0.2

Variant	one-hybrid fitness for binding parS DNA
RERK	≤ 0.2
DGKG	≤ 0.2
IFLY	≤ 0.2
DNYC	≤ 0.2
ALFC	≤ 0.2
REWG	≤ 0.2
RDWG	≤ 0.2
RAWK	≤ 0.2
RAWM	0.35
RSWF	≤ 0.2
RSWG	0.93
RPWG	≤ 0.2
RCWG	1.02
RAWG	0.989
NGLR	≤ 0.2
NTER	≤ 0.2
REFQ	≤ 0.2
WDSN	≤ 0.2
KYTC	≤ 0.2
TIAK	≤ 0.2
PMKR	≤ 0.2
RLVG	0.991
RLKG	0.945
RLKP	≤ 0.2

Variant	one-hybrid fitness for binding parS DNA
RLVK	≤ 0.2
RLVQ	≤ 0.2
RLKH	0.247
QRLA	≤ 0.2
IESL	≤ 0.2
KWDD	≤ 0.2
RVNE	≤ 0.2
RVDF	≤ 0.2
RVNC	0.947
RVDC	0.846
RVNR	≤ 0.2
RVDM	0.258
YLAV	≤ 0.2
CPVL	≤ 0.2
ANSF	≤ 0.2
GFRL	≤ 0.2
RRFG	0.831
RRFD	≤ 0.2
RRAP	≤ 0.2
RRFM	≤ 0.2
RRAG	0.738
RRAR	≤ 0.2
SKVG	≤ 0.2
CPAW	≤ 0.2

Variant	one-hybrid fitness for binding parS DNA
QCMI	≤ 0.2
DCNA	≤ 0.2
RHPA	≤ 0.2
RHRA	0.58
RHYA	0.562
DHNA	≤ 0.2
RHIA	0.316
RHNA	0.543
RHDA	0.545
WLCT	≤ 0.2
EVML	≤ 0.2
IDCL	≤ 0.2
LAVM	≤ 0.2
TSYY	≤ 0.2
APPD	≤ 0.2
GVQC	≤ 0.2
TPMT	≤ 0.2
IMES	≤ 0.2
QKYV	≤ 0.2
NYKT	≤ 0.2
QTEY	≤ 0.2
RAFS	1.02
RAAH	≤ 0.2
RAFP	≤ 0.2

Variant	one-hybrid fitness for binding parS DNA
RAAS	1
RAFN	0.426
RAAD	≤ 0.2
FSYG	≤ 0.2
WYKS	≤ 0.2
CKSM	≤ 0.2
QYLA	≤ 0.2
RTIH	≤ 0.2
RCHY	0.46
RTRP	≤ 0.2
RTLS	1.01
RTHY	0.544
RTIP	≤ 0.2
RTRH	0.4
RTRS	0.83
RTLD	≤ 0.2
RTLN	0.43
RTIS	1.01
RSHY	0.491
APQT	≤ 0.2
KERF	≤ 0.2
LPLK	≤ 0.2
GVFL	≤ 0.2
VTMY	≤ 0.2

Variant	one-hybrid fitness for binding parS DNA
RDTG	≤ 0.2
RTPN	0.211
RTYP	≤ 0.2
RTSD	≤ 0.2
RTSS	0.938
RTWS	1.05
RTPH	≤ 0.2
RTPS	0.822
RTYS	1
RTYD	≤ 0.2
RTSN	0.422
RTWD	0.22
RTWP	0.271
NVPD	≤ 0.2
TDEP	≤ 0.2
APNE	≤ 0.2
FINR	≤ 0.2
PGNR	≤ 0.2
YRNV	≤ 0.2
PVLC	≤ 0.2
WSCE	≤ 0.2
QCQH	≤ 0.2
RTHH	≤ 0.2
RTHD	≤ 0.2

Variant	one-hybrid fitness for binding parS DNA
RTHS	0.944
RYAC	0.925
RYAM	0.267
RYFQ	≤ 0.2
RYFK	≤ 0.2
RYAK	≤ 0.2
RYFC	0.965
PLPR	≤ 0.2
RSNQ	≤ 0.2
RSYC	0.931
RSYD	≤ 0.2
RPNC	≤ 0.2
RDYC	≤ 0.2
RPYC	≤ 0.2
RCNC	0.941
RSYN	0.406
RCYC	1
RDNC	≤ 0.2
RSNC	0.957
RENC	0.27
KDHC	≤ 0.2
ISLY	≤ 0.2
LALC	≤ 0.2
LFYG	≤ 0.2

Variant	one-hybrid fitness for binding parS DNA
TPSE	≤ 0.2
GIAA	≤ 0.2
MCGR	≤ 0.2
RSDD	≤ 0.2
RCRC	0.863
RSRC	0.932
RSRF	0.281
RERC	0.334
RSDN	0.313
RSDC	0.773
RPDC	≤ 0.2
RCDC	0.877
RDRC	≤ 0.2
REDC	≤ 0.2
RPRC	≤ 0.2
AHPR	≤ 0.2
NQNV	≤ 0.2
QPDY	≤ 0.2
SCMC	≤ 0.2
LKGL	≤ 0.2
CAST	≤ 0.2
INPC	≤ 0.2
ETLI	≤ 0.2
FWGR	≤ 0.2

Variant	one-hybrid fitness for binding parS DNA
RHDH	≤ 0.2
RHNH	≤ 0.2
RHNS	0.864
RHDP	≤ 0.2
RHND	≤ 0.2
RHDS	0.967
SDHS	≤ 0.2
QQDM	≤ 0.2
MDNG	≤ 0.2
EESV	≤ 0.2
LGER	≤ 0.2
RQGL	≤ 0.2
RPTG	≤ 0.2
RLTD	≤ 0.2
RRTG	0.699
RITG	0.997
RCTG	1.02
RRTM	0.351
RITP	≤ 0.2
RLTG	1.03
RITD	≤ 0.2
RRTK	≤ 0.2
RETG	0.249
RLTQ	≤ 0.2

Variant	one-hybrid fitness for binding parS DNA
QTKN	≤ 0.2
DQEG	≤ 0.2
NHEC	≤ 0.2
QCPT	≤ 0.2
IMKR	≤ 0.2
GAMN	≤ 0.2
LESA	≤ 0.2
LGIT	≤ 0.2
SQRC	≤ 0.2
GQLN	≤ 0.2
NPSA	≤ 0.2
GPFR	≤ 0.2
RHTD	≤ 0.2
RKTG	0.905
RMTH	0.218
RHTK	≤ 0.2
RMTK	≤ 0.2
NFTG	≤ 0.2
DFTG	≤ 0.2
RKTR	≤ 0.2
RMTG	1.02
RKTK	≤ 0.2
RHTG	0.967
RFTG	0.977

Variant	one-hybrid fitness for binding parS DNA
ARLR	≤ 0.2
MAAN	≤ 0.2
VTYC	≤ 0.2
VAAS	≤ 0.2
WVLT	≤ 0.2
IAPF	≤ 0.2
QMYC	≤ 0.2
YLQA	≤ 0.2
IPAC	≤ 0.2
RTTG	1
RSTG	1
RSTN	0.461
RTTR	≤ 0.2
RSTP	≤ 0.2
RTTY	0.477
VSEV	≤ 0.2
PLGR	≤ 0.2
SLYF	≤ 0.2
HVAN	≤ 0.2
SESV	≤ 0.2
KMES	≤ 0.2
AYKT	≤ 0.2
HFLP	≤ 0.2
IRCS	≤ 0.2

Variant	one-hybrid fitness for binding parS DNA
RNVT	0.514
RNKT	0.819
RNVH	0.202
RNKR	≤ 0.2
RNKF	0.242
RNVN	≤ 0.2
NALR	≤ 0.2
TTTT	≤ 0.2
IISE	≤ 0.2
HKNW	≤ 0.2
PIET	≤ 0.2
ILAD	≤ 0.2
RHFS	0.965
RHFH	≤ 0.2
RHAS	0.933
RHAN	0.371
RHAP	≤ 0.2
RHFD	≤ 0.2
LHQT	≤ 0.2
RQAF	0.25
RQFM	0.279
RQFY	0.398
RQFC	0.816
RQAQ	≤ 0.2

Variant	one-hybrid fitness for binding parS DNA
RQAC	0.947
LNHR	≤ 0.2
ERQR	≤ 0.2
SWSW	≤ 0.2
TRLI	≤ 0.2
CQYS	≤ 0.2
LSGY	≤ 0.2
HRTK	≤ 0.2
RRMC	0.625
RCMC	0.976
RDMC	≤ 0.2
RIMD	0.234
RLMC	0.992
RLMP	0.229
RRMH	≤ 0.2
RRMD	≤ 0.2
RIMN	0.39
RLMH	0.291
RPMC	≤ 0.2
RIMC	0.986
